Shown are actives, neighbours in structure and some others; about 3.2% of the full set was active somewhere.
p53 reactivation: re-activators of mutant p53; 0.063% of 320,000 active; H1299 p53-A138V BP100-luciferase reporter, luminescence, 24 h; Potency, µM (titrated, usually from 92.2 µM), without a hit: top-dose activity change, positive = activation, most hits filed as activators; note: potency is the fitted concentration of half-maximal effect; % of control where 0% means no effect; nearly all actives have a fitted effect of over 45% in size
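p53-null H1299 cells stably carrying temperature-sensitive p53-A138V and a BP100-luciferase reporter were pinned with compounds (4-point, 1:5 series) and held 24 hrs at 37 deg C. Luminescence was read 10 min after detection reagent.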
Nrf2 block: blocks Nrf2 signaling; A549 ARE-Fluc reporter, luciferase luminescence, 18-24 h; Potency, µM (series often up to 46 µM), for inactives: at the top dose activity change, negative = inhibition, usual class: inhibitors; 2.1% of 360,000 active; note: potency is the fitted concentration of half-maximal effect; % is set by controls: 0 for no effect and ±100 for the full control effect; nearly all actives have a fitted effect of over 60% in size
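Two sequential reads on A549 ARE_Fluc cells exposed to compound for 18-24 h: a CellTiter-Fluor fluorescence read for viability, then a luciferase luminescence read for Nrf2/ARE activity.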
Nrf2 ARE act: activates Nrf2 signaling; AREc32 ARE-luciferase reporter (MCF7-derived line), luminescence, 24 h; Potency, µM (doses to about 46.1 µM), for the others: at the highest dose activation, usual class: activators; 0.31% of 410,000 active; note: potency is the fitted concentration of half-maximal effect; % of control where 0% means no effect; nearly all actives have a fitted effect of over 65% in size
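For detection, Steady-Glo was added and plates sat 30 min at RT; before that, AREc32_Fluc cells grown overnight in OPTI-MEM/5% FBS had been treated with 23 nL compound for 24 hr at 37 deg C.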
A549 tox: counter-screen for Nrf2 inhibitors: cytotoxicity in A549 cells | A549 ARE-Fluc cells, CellTiter-Fluor viability, 18-24 h | Potency, µM (top dose mostly 46 µM), for the others: top-dose activity change, negative = cytotoxicity, actives largely listed as inhibitors | 0.16% of 390,000 active; note: potency is the fitted concentration of half-maximal effect; % is set by controls: 0 for no effect and ±100 for the full control effect
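A549 ARE_Fluc cells in 5% FBS OPTI-MEM were exposed to compounds in concentration-response for 18-24 h at 37 deg C. Viability was read by CellTiter-Fluor fluorescence (Ex 405/Em 525) after 30 min, before the luciferase read.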
IL2 activator: activators of IL-2; IL-2 activation reporter assay, cell-based qHTS; stimulated with anti-CD3/CD4/CD28 beads; in transgenic mouse T cells; activation, % (series mostly up to about 46 µM); 0.065% of 360,000 active; in the data active = activation above about 50%; inconclusive = mostly about 30% to 49%; note: 0% is about no effect
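Screening format: compound pinned onto unstimulated transgenic mouse T cells, 60 min incubation, then anti-CD3/anti-CD4/anti-CD28 bead stimulation for 18 hours at 37 degrees C, followed by EGFP and DsRed detection.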
BRCA1 expr up: BRCA1 expression activation. MCF7-BRCA1-FFLuc reporter, luminescence, 48 h; response scale: scaled: vehicle 0%, 10 µM genistein 100%. Potency, µM (series often up to 46.1 µM), for the others: top-dose activation, actives largely listed as activators. 1.1% of 380,000 active. AID 624202; note: potency is the fitted concentration of half-maximal effect; nearly all actives have a fitted effect of over 80% in size
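MCF7 cells carrying a BRCA1-firefly luciferase reporter (2000 cells/well, phenol-red free MEM) were attached for 2 h at 37 °C, then given compounds for 48 h. Luminescence was read 15 min after luciferase reagent; activity normalized to genistein (10 microM) and DMSO.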
* hit, by the source's call; [ ] = dose if it differs, or a comment. Unless noted, calls come from the whole dose curve; as a rule, active = well fitted curve in the direction sought with a large enough effect; inconclusive = small, poorly fitted or top-dose-only effect, or another doubt; inactive = no such curve, though single readings can be large; an effect the other way counts as inactive or inconclusive.

What do the screens show for `CC(=NNC(=O)c1ccncc1)c1ccccc1O`?
Nrf2 block: inconclusive; Nrf2 ARE act: -0.9%; A549 tox: -13.6%; IL2 activator: -0.4; BRCA1 expr up: -77.5%

Results for CCN(C[C@H]1N[C@@](Cc2ccccc2)(C(=O)OC)[C@H]2C(=O)N(Cc3ccccc3)C(=O)[C@@H]12)C(=O)C1CCCCC1 ?
p53 reactivation: 1.5%; Nrf2 block: 14.6µM*; Nrf2 ARE act: 0.3%; A549 tox: inconclusive; IL2 activator: -0.1; BRCA1 expr up: 15.2%

What do the screens show for `CCN(CC)CCn1c2ccccc2c2cnc(N)c(C#N)c21`?
p53 reactivation: inconclusive; Nrf2 block: 5.17µM*; Nrf2 ARE act: 12.3%; A549 tox: inconclusive; IL2 activator: -7.7; BRCA1 expr up: -86.1%

What do the screens show for `Cc1cc(C)c(NC(=O)c2sc3nc(C)[nH]c(=O)c3c2C)c(C)c1`?
p53 reactivation: 0.6%

What do the screens show for `Cc1c(CCC(=O)O)c(=O)oc2cc3occ(-c4ccc(F)cc4)c3cc12`?
p53 reactivation: -6.8%; Nrf2 block: 4.3%; Nrf2 ARE act: 3.5%; A549 tox: 4.0%; IL2 activator: -0.4; BRCA1 expr up: 0.0%

Results for CC(C)CNc1ncnc2c1cnn2Cc1ccccc1Cl ?
p53 reactivation: -5.4%; Nrf2 block: -3.5%; Nrf2 ARE act: -2.4%; A549 tox: 9.7%; IL2 activator: 0.0; BRCA1 expr up: -32.0%

What do the screens show for `O=C(c1cc2nc(-c3cccs3)cc(C(F)(F)F)n2n1)N1CCCc2ccccc21`?
p53 reactivation: -1.4%; Nrf2 block: 18.4µM*; Nrf2 ARE act: 0.4%; A549 tox: -17.2%; IL2 activator: 4.8; BRCA1 expr up: -40.1%

Results for c1ccc2[nH]c3cc4ncnc4cc3nc2c1 ?
p53 reactivation: 12.9%; Nrf2 block: 5.8µM*; Nrf2 ARE act: -0.4%; A549 tox: inconclusive; IL2 activator: 0.3; BRCA1 expr up: 0.0%

How did CC(/C=N/NC(=O)c1cnccn1)=C\c1ccco1 do in these assays?
p53 reactivation: 11.9%; Nrf2 block: 24.1%; Nrf2 ARE act: 8.91µM*; A549 tox: -12.5%; IL2 activator: -1.9; BRCA1 expr up: 56.1%

How did Cn1cccc1/C=N/NC(=O)c1ccccn1 do in these assays?
p53 reactivation: 16.7%; Nrf2 block: 27.1%; Nrf2 ARE act: 0.0%; A549 tox: -0.1%; IL2 activator: -4.6; BRCA1 expr up: 10µM*

Results for COc1cccc(-c2nc(=S)c3c(o2)CCCC3)c1 ?
p53 reactivation: 22.2%; Nrf2 block: 16.6%; Nrf2 ARE act: 11.2µM*; A549 tox: -0.6%; IL2 activator: -0.4; BRCA1 expr up: inconclusive

Results for Cc1ccc(OCC(=O)N/N=C/C=C/c2ccco2)c(Br)c1 ?
Nrf2 block: -4.9%; Nrf2 ARE act: 26.4%; A549 tox: 0.4%; IL2 activator: -2.8; BRCA1 expr up: -31.5%

Results for CC1CN(C(=O)CCC(=O)NCc2cccs2)c2ccccc2O1 (centres undefined) ?
Nrf2 block: inconclusive; Nrf2 ARE act: -0.9%; A549 tox: -0.1%

Results for COc1ccc(CNC(=O)Cc2c(C)c3c(cc(C)c4c(C)coc43)oc2=O)cc1 ?
Nrf2 block: 13.3%; Nrf2 ARE act: -0.7%; A549 tox: 6.0%

Results for C=CCC[C@H](Cc1ccc(F)cc1)C(=O)OC[C@@H](NC(=O)[C@@H](CC=C)CC(=O)N(CCO)Cc1ccccc1)C(C)(C)C ?
p53 reactivation: 0.0%; Nrf2 block: 3.26µM*; Nrf2 ARE act: -4.9%; A549 tox: 6.51µM*; IL2 activator: -3.0; BRCA1 expr up: -71.8%

What do the screens show for `Oc1[nH]c(N=C2N=c3ccccc3=N2)c2ccccc12`?
p53 reactivation: inconclusive; Nrf2 block: inconclusive; Nrf2 ARE act: 5.62µM*; A549 tox: inconclusive; IL2 activator: -4.2; BRCA1 expr up: -58.6%

What do the screens show for `CCOc1ccc(CN(C)C(=O)c2ccc3c(c2)NC(=O)C(C)S3)cc1OC` (centres undefined)?
p53 reactivation: -5.0%; Nrf2 block: 16.4µM*; Nrf2 ARE act: 5.8%; A549 tox: -18.6%; IL2 activator: -0.4; BRCA1 expr up: -27.1%

Results for N#Cc1ccc(-c2nc3cc(Cl)ccc3c(=O)n2O)cc1 ?
p53 reactivation: 4.3%; Nrf2 block: -19.0%; Nrf2 ARE act: -1.9%; A549 tox: -13.4%; IL2 activator: 0.8; BRCA1 expr up: -57.0%

What do the screens show for `O=C(NCCc1ccccc1)c1ccc(-c2cccnc2)c2ccoc12`?
Nrf2 ARE act: 0.4%[9.22 µM]; IL2 activator: -0.2; BRCA1 expr up: 7.08µM*

How did COc1ccccc1OCC(=O)Nc1ccc2c(c1)OCCO2 do in these assays?
p53 reactivation: 22.7%; Nrf2 block: inconclusive; Nrf2 ARE act: 0.3%; A549 tox: 2.7%; IL2 activator: -0.3; BRCA1 expr up: inconclusive

What do the screens show for `Cc1ccc2nc(NC(=O)CSc3nccn3Cc3ccc(F)cc3)sc2c1`?
Nrf2 ARE act: 0.8%; A549 tox: -4.0%; BRCA1 expr up: 0.4%

Results for O=C(Nc1ccc2nc(C3CC3)n(Cc3ccccc3)c(=O)c2c1)C1CC1 ?
p53 reactivation: 10.5%; Nrf2 block: inconclusive; Nrf2 ARE act: -0.4%; A549 tox: -0.7%; IL2 activator: -2.4; BRCA1 expr up: 113.5%

How did Cc1cc(-c2ccccc2)nc2cc(C(=O)Nc3cc(C(F)(F)F)ccc3Cl)nn12 do in these assays?
Nrf2 block: -4.9%; Nrf2 ARE act: 5.4%; A549 tox: 12.9%

Results for CC(=O)Nc1ccc(NC(=O)c2cc(CN3CCCC3)on2)cc1 ?
Nrf2 block: inconclusive; Nrf2 ARE act: 0.3%; A549 tox: 1.0%

What do the screens show for `O=c1c2ccc(Cl)cc2nc(-c2cccc(C(F)(F)F)c2)n1O`?
p53 reactivation: 26.0%; Nrf2 block: 23.1µM*; Nrf2 ARE act: 1.3%; A549 tox: -28.3%; IL2 activator: -2.2; BRCA1 expr up: -88.9%

How did Cc1cc2c3c([nH]c2cc1S(=O)(=O)N1CCC2(CC1)OCCO2)CC(C)(C)CC3=O do in these assays?
p53 reactivation: 18.5%; Nrf2 block: 23.1µM*; Nrf2 ARE act: 3.4%; A549 tox: 15.9%; IL2 activator: 0.4; BRCA1 expr up: -93.8%
